In publication PMC7862700, “An all-to-all approach to the identification of sequence-specific readers for epigenetic DNA modifications on cytosine” one finds binding signal data, which are given here for one sequence.

What all share (assay): DAPPL (digital affinity profiling via proximity ligation, sequencing); 10 mM Tris-HCl pH 7.5, 50 mM NaCl, 1 mM DTT, 4% glycerol, room temperature, 30 min; GST-TFs on glutathione beads, 16-mer random dsDNA library, 0.1% formaldehyde crosslink after washing; high values mean tight binding
Holding throughout (conditions): protein: recombinant; tags: N-terminal GST; dsDNA, one strand shown

One assay has as its target T1, FLI1 (Homo sapiens, UniProt Q01543 1-452).
T1 sequence: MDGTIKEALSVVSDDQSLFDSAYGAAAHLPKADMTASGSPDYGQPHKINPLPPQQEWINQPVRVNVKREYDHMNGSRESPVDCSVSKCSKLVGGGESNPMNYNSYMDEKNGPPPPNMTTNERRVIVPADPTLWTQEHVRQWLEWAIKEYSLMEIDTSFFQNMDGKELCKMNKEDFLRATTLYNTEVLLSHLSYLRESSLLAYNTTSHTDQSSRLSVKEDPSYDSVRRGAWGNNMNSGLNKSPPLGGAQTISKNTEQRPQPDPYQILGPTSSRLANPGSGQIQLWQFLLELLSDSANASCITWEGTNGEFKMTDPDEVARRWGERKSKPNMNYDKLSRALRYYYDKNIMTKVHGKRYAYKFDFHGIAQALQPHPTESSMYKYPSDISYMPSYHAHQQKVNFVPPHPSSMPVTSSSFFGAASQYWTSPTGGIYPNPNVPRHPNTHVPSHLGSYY
The gist of the method:
(§1)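 Beads coated with glutathione captured GST-fused human transcription factors that had been expressed in yeast, and the factors were then given DNA barcodes and pooled with a tag-only sample. The pools were incubated with 200 nmole of a random double-stranded 16-mer DNA library in Tris/NaCl/DTT/glycerol buffer for 30 min at room temperature, washed, crosslinked with 0.1% formaldehyde and proximity-ligated with BsaI/T4 ligase at 37 °C for 1 h. PCR amplification and Illumina NextSeq500 sequencing came last. Binding signal is each hexamer's read frequency for a factor divided by its frequency for the tag-only sample.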

The next assay deals with T2, ELK1 (Homo sapiens, UniProt P19419 1-428).
T2 sequence: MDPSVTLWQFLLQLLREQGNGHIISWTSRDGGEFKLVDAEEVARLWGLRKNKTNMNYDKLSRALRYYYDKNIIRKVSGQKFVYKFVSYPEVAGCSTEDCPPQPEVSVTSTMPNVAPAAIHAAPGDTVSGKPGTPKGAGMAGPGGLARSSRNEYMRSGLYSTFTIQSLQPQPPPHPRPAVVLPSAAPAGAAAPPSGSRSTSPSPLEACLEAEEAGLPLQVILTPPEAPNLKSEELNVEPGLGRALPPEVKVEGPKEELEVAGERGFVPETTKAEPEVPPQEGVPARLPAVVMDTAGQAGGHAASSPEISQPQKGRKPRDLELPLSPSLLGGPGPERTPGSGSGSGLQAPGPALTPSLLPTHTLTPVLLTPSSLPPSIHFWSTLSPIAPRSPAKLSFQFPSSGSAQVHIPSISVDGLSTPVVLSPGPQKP
The gist of the method: as §1

Another assay addresses T3, GABPA (Homo sapiens, UniProt Q06546 1-454).
T3 sequence: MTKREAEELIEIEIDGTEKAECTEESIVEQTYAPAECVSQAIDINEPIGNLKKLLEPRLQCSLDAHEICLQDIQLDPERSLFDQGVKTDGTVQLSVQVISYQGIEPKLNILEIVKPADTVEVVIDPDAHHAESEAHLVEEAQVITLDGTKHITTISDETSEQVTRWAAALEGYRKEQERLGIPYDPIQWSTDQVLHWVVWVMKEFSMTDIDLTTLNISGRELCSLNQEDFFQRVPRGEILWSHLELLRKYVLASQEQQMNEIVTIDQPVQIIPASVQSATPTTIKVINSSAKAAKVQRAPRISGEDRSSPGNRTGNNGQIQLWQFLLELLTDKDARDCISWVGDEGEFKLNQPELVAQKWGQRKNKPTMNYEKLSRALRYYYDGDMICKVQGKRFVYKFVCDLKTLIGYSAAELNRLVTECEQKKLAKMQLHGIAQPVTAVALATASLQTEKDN
The method, boiled down:
as §1

In a further assay the target is T4, ERG (Homo sapiens, UniProt P11308 1-479).
T4 sequence: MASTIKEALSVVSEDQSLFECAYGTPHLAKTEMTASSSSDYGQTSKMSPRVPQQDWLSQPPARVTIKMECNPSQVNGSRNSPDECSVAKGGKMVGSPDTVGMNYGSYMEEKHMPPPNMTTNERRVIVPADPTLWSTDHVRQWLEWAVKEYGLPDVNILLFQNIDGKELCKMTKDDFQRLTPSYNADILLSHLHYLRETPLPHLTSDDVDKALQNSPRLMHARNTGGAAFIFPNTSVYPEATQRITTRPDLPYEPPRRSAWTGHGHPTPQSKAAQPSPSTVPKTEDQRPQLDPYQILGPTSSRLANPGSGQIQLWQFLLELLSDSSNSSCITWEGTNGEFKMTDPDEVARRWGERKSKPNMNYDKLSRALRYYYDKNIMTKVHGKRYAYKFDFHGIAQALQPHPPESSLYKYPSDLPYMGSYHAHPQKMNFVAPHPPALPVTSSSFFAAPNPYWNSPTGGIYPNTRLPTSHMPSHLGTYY
The gist of the method: as §1

Another assay concerns the target ELF1 (Homo sapiens, UniProt P32519 1-619). The method, boiled down: as §1
The target in the next assay is T5, EHF (Homo sapiens, UniProt Q9NZC4 1-300).
T5 sequence: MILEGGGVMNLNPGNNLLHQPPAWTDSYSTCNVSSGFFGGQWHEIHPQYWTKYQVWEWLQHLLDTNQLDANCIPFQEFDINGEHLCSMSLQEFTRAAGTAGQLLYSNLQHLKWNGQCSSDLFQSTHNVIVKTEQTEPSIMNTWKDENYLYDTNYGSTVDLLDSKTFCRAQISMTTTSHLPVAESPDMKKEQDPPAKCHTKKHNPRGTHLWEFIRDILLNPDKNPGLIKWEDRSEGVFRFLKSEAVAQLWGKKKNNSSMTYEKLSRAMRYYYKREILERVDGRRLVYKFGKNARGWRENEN
The method, boiled down:
as §1

The next assay addresses SPI1 (Homo sapiens, UniProt P17947 1-270). The gist of the method: as §1
The target in the next assay is SPIB (Homo sapiens, UniProt Q01892 1-262). The gist of the method:
as §1

The target in the next assay is T6, ELK3 (Homo sapiens, UniProt P41970 1-407).
T6 sequence: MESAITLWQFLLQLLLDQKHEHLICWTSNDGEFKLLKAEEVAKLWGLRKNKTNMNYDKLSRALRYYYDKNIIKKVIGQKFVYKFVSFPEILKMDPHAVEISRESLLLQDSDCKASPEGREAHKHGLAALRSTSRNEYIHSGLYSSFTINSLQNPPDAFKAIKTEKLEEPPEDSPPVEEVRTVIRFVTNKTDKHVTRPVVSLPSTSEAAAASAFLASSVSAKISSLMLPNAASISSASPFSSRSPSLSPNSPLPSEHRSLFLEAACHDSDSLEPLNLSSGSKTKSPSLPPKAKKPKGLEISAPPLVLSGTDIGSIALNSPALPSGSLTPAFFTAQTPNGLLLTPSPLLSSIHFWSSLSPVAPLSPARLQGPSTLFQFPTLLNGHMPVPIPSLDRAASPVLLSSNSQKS
The gist of the method:
as §1

A further assay addresses ETV5 (Homo sapiens, UniProt P41161 1-510). The method, boiled down: as §1
A further assay has as its target T7, SPIC (Homo sapiens, UniProt Q8N5J4 1-248).
T7 sequence: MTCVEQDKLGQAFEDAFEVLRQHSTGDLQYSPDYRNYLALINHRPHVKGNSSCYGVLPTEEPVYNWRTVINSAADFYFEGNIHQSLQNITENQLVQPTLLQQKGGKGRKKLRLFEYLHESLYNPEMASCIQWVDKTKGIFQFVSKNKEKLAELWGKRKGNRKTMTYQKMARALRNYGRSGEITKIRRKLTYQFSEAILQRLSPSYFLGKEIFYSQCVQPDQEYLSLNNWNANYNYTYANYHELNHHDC
The method, boiled down: as §1

A further assay deals with ELF4 (Homo sapiens, UniProt Q99607 1-663). The method, boiled down: as §1
A further assay has as its target ETV1 (Homo sapiens, UniProt P50549 1-477). The gist of the method:
as §1

The next assay concerns the target T8, ERF (Homo sapiens, UniProt P50548 1-548).
T8 sequence: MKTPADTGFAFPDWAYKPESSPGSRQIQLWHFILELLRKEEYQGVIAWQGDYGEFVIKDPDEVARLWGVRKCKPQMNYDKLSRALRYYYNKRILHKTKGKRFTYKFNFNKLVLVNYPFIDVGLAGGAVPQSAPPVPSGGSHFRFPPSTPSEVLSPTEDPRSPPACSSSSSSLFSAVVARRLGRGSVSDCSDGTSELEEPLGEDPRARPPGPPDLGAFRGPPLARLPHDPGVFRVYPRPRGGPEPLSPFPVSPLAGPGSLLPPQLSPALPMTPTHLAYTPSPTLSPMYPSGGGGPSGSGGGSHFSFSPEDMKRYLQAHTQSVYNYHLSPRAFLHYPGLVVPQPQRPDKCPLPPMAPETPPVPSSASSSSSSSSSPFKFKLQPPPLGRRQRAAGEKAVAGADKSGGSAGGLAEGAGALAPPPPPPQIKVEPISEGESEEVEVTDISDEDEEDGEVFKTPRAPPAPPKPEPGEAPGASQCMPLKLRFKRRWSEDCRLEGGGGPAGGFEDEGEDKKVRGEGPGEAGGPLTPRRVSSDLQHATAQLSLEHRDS
The method, boiled down:
as §1

The target in the next assay is T9, ETV3L (Homo sapiens, UniProt Q6ZN32 1-361).
T9 sequence: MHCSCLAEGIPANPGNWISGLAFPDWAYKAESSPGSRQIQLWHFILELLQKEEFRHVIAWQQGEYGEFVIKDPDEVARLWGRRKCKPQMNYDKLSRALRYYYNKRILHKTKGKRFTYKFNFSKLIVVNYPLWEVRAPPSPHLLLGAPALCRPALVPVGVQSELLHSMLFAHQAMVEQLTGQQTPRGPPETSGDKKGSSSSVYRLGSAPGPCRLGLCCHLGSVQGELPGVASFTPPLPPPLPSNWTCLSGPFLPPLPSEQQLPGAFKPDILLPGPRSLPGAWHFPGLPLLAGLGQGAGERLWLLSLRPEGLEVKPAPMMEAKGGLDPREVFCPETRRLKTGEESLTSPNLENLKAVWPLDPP
The method, boiled down:
as §1

The next assay addresses T10, ETS2 (Homo sapiens, UniProt P15036 1-469).
T10 sequence: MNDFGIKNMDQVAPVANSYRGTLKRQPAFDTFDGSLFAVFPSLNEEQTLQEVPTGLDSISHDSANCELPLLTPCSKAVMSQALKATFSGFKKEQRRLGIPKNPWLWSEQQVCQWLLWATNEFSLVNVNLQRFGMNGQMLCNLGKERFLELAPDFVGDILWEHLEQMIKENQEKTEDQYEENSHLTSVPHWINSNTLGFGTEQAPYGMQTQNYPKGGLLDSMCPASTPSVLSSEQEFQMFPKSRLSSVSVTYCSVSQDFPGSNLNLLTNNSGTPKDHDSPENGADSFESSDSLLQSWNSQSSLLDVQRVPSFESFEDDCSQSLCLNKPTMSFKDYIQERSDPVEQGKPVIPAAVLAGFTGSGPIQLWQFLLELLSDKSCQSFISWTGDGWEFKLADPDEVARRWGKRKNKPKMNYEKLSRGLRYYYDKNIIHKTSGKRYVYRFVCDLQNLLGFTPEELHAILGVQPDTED
The gist of the method: as §1

For a further assay, the target named is T11, ELF5 (Homo sapiens, UniProt Q9UKW6-2 1-255).
T11 sequence: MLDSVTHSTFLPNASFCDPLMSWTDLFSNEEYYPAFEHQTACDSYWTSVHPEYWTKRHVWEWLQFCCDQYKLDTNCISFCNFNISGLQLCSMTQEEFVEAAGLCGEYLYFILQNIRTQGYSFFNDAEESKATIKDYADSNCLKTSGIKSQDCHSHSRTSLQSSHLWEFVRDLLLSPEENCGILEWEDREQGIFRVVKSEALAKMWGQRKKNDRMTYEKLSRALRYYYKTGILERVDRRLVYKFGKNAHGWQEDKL
The gist of the method: as §1

In another assay the target is T12, ETV3 (Homo sapiens, UniProt P41162-2 1-143).
T12 sequence: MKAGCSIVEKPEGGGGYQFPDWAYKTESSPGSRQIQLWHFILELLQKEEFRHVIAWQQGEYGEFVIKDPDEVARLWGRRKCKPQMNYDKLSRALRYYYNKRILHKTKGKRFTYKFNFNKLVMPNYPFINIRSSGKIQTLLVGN
The method, boiled down:
as §1

A further assay concerns the target ETV6 (Homo sapiens, UniProt P41212 1-452). The method, boiled down:
as §1

Sequence of ETV5 (P41161 whole entry): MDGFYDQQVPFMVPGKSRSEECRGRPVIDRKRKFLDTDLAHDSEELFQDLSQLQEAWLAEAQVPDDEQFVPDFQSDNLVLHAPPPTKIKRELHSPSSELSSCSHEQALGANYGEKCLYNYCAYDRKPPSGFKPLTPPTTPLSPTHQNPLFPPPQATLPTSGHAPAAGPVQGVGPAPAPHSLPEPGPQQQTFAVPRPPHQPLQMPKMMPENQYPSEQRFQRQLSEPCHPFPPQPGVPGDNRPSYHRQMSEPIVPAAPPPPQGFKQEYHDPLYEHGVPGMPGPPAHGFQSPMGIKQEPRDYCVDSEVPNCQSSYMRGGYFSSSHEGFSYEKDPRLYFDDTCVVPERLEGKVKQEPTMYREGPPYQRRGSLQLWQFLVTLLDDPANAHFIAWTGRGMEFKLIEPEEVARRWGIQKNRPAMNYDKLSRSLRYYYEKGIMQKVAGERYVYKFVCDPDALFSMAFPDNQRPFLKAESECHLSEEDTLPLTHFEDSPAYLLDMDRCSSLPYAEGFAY
Sequence of ETV6 (P41212 whole entry): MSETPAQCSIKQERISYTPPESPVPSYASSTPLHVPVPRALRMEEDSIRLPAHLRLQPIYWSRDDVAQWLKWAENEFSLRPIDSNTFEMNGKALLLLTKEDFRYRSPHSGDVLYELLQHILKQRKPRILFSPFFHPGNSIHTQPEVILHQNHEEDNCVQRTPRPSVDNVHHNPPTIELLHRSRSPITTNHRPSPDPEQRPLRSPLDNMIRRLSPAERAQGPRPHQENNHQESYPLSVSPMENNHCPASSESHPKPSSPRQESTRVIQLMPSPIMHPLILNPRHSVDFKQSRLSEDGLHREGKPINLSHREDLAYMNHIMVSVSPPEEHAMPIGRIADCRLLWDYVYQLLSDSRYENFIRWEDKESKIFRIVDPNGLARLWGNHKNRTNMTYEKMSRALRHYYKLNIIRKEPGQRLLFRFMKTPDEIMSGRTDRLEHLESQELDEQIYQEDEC
Sequence of ETV1 (P50549 whole entry): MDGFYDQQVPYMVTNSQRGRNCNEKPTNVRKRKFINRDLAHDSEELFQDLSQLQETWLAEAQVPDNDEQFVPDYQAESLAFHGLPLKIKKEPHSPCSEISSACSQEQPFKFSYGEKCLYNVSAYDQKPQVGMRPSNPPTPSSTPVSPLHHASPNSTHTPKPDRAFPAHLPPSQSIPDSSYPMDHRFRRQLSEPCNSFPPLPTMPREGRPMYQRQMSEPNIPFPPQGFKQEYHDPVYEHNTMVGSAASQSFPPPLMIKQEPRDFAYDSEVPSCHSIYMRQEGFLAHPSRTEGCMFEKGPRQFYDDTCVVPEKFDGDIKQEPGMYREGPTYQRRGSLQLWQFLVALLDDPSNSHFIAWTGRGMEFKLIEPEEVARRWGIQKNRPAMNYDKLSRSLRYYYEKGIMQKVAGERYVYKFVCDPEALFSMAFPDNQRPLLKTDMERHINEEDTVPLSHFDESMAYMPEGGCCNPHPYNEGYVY
Sequence of ELF1 (P32519 whole entry): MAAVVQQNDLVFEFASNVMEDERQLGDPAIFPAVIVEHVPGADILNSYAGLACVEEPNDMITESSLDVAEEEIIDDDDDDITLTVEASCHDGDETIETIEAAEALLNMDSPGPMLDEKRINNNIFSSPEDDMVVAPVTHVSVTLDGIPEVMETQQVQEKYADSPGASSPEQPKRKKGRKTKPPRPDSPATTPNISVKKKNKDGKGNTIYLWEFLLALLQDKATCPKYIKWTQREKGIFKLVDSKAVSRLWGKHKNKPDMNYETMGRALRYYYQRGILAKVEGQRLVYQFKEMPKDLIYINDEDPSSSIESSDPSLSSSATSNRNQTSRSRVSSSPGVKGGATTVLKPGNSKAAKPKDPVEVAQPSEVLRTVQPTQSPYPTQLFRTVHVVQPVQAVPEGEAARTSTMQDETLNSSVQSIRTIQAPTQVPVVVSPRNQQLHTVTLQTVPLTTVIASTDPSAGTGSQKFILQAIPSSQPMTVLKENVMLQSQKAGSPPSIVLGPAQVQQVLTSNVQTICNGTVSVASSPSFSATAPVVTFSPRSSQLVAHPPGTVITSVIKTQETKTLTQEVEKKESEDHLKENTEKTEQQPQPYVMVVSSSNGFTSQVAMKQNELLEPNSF
Sequence of ELF4 (Q99607 whole entry): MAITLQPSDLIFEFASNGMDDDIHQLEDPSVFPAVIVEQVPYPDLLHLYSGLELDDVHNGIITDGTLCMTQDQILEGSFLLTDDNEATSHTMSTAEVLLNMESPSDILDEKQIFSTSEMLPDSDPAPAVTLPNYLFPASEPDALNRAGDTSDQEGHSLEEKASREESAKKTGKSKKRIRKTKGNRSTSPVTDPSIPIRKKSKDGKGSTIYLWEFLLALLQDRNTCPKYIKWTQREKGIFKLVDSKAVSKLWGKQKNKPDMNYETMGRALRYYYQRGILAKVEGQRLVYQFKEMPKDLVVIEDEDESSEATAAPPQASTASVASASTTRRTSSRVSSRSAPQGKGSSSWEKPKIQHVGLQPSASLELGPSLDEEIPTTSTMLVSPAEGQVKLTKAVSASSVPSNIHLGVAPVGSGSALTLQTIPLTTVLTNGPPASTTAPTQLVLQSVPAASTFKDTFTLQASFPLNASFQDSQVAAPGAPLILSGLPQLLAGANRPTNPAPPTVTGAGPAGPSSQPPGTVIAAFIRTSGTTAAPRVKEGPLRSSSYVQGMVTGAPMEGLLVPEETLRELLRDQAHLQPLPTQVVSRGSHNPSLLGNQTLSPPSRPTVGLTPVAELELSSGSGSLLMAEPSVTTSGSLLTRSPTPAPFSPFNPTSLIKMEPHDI
Sequence of SPIB (Q01892 whole entry): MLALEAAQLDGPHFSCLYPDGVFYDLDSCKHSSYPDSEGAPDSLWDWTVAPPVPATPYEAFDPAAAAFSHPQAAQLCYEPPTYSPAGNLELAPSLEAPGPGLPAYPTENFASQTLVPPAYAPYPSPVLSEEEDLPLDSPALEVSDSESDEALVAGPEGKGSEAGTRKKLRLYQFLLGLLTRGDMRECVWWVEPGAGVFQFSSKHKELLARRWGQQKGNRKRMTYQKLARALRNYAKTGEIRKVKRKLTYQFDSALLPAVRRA

In the case of ACGGCA, the binding signal with FLI1 is 1.04 fold enrichment (6-mer frequency, TF over GST control); with ELK1, 1.01 fold enrichment (6-mer frequency, TF over GST control); in the assay with GABPA, 1.1 fold enrichment (6-mer frequency, TF over GST control); in the assay with ERG, 1.03 fold enrichment (6-mer frequency, TF over GST control); with ELF1, 1.04 fold enrichment (6-mer frequency, TF over GST control); with EHF, 1.11 fold enrichment (6-mer frequency, TF over GST control). Moreover, the binding signal is 1.05 fold enrichment (6-mer frequency, TF over GST control) in the assay with SPI1; 1.1 fold enrichment (6-mer frequency, TF over GST control) with SPIB; 1.01 fold enrichment (6-mer frequency, TF over GST control) in the assay with ELK3; 1.13 fold enrichment (6-mer frequency, TF over GST control) with ETV5; 1.05 fold enrichment (6-mer frequency, TF over GST control) with SPIC; 1.06 fold enrichment (6-mer frequency, TF over GST control) with ELF4. Moreover, the binding signal in the assay with ETV1 is 1.03 fold enrichment (6-mer frequency, TF over GST control); with ERF, 1.01 fold enrichment (6-mer frequency, TF over GST control); with ETV3L it was 1.1 fold enrichment (6-mer frequency, TF over GST control); with ETS2, 1.09 fold enrichment (6-mer frequency, TF over GST control); in the assay with ELF5, 1.03 fold enrichment (6-mer frequency, TF over GST control); with ETV3, 1.06 fold enrichment (6-mer frequency, TF over GST control). In addition, the binding signal with ETV6 was 1.14 fold enrichment (6-mer frequency, TF over GST control).
